# ± gives the standard deviation.
# System: MILI (PIWIL2) piRISC loaded with L1MC piRNA (26 nt)
# Assay: pre-steady-state target cleavage rate (min^-1); guide: L1MC piRNA 5'p-UAACUAAAUACUAUGCAAGCUGUAGG; MIWI and MILI are mouse PIWI proteins and EfPiwi is from a freshwater sponge; tags in brackets are library labels; higher = faster piRNA-guided slicing of the target
# Settings: auxiliary factor: 500 nM mouse GTSF1
# In short: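 Active affinity-purified piRISC (1 nM) loaded with one synthetic guide was mixed with a transcribed, DNA-blocked target RNA library (0.1 nM), with or without 500 nM GTSF1 partner protein, in HEPES–potassium acetate buffer at 33 °C for 0–8 or 0–960 min. Uncleaved targets were sequenced, normalised to depth and to weakly complementary targets, and pooled across three trials, with k3 capped at 0.0001 min^-1. The pre-steady-state cleavage rate was determined with a burst-and-steady-state fit.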
row,Sequence,pre-steady-state target cleavage rate
1,UCCUGGAACAGCUUGCAUAGAAUUUAGUAA,0.0627 ± 0.014
2,UCCUGCAUCAGCUUGCAUAGUAUUUAGAAA,0.127 ± 0.022
3,UCCUGGAUCAGCUUGCAUAGUUAAUAGUUA,0.017 ± 0.0066
4,UCCUCCUACACCUUGCAUAGAAUUUAGUUA,0.0594 ± 0.019
5,UCCUGGAUGUGCUUGCAUAGUAUUUAGUCUA,0.0182 ± 0.006
6,UCCUGCUACAGCUUGCAUACUAUUUUGUUA,0.0252 ± 0.0096
7,UCCUGCUACAGCUUGCAUAGUAUUUUGAUA,0.142 ± 0.037
8,UCCUGGUACACCUUGCAUAGUAUUUAGAUA,0.0475 ± 0.016
9,UCCUGCUACAGCUUGCAUAGUAUUAAGAUA,0.019 ± 0.0078
10,UCCUCCUACAGCUUGCAAAGUAUUUUCAAA,0.0849 ± 0.023
11,UCCUGCUACAGCAUGCAUACUAUUUAGUUA,0.148 ± 0.028
12,UCCUCCUACAGCUUGCAUAGUAUUUAGUGUA,0.158 ± 0.027
13,UCCUCCUACAGGAUGCAUAGUAUUUACAAA,0.0521 ± 0.011
14,UCCUGCUACAGCUUGCAUAGUAUUUUCUUA,0.0484 ± 0.01
15,UCCUGGAUCAGCUUGGAUAGUAUUUAGAAA,0.0109 ± 0.0051
16,UCCUCCUACAGCUUGCAUAGUAUUUUCUUA,0.126 ± 0.027
17,UCCUGGUACAGCUUGCAUAGUAAUUACAAA,0.021 ± 0.0095
18,UCCUGGAUGAGCUUGCAUAGUAUUUAGCUUA,0.104 ± 0.026
19,UCCUGCUACACCUUGCAUAGUAUUUUCAAA,0.0765 ± 0.028
20,UCCUGCUACAGCUUGCAAAGUAUUUAGAAA,0.159 ± 0.033

row,Sequence,pre-steady-state target cleavage rate
1,UCCUCCAACAGCUUGCAUAGUAUUUAGAAA,0.147 ± 0.023
2,UCCUCCUUCAGCUUGCAUAGUAUUUAGAAA,0.119 ± 0.021
3,UCCUCGUACAGCUUGCAUAGUAUUUAGAUA,0.177 ± 0.025
4,UCCUGGAUCAGCUUGCCAUAGUAUUUAGUUA,0.0992 ± 0.014
5,UCCUGGAUCAGCUUGCAUACUAUUUAGUAA,0.0386 ± 0.0077
6,UCCUCCAACAGCUUGCAUAGUAUUUUGUUA,0.108 ± 0.019
7,UCCUGCUACAGGUUGCAUAGUAUUUUCAAA,0.0101 ± 0.0054
8,UCCUCCUACAGCUUGCAGUAGUAUUUAGUUA,0.0101 ± 0.0053
9,UCCUGCUACAGCUUGCAUAGAAUUUAGUAA,0.237 ± 0.062
10,UCCUGGAUCAGCUUGCAUAGUAUAUAGAUA,0.0407 ± 0.013
11,UCCUGGAACAGCUUGCAUUGUAUUUUGUUA,0.102 ± 0.013
12,UCCUGCUACAGCUUGCAUAGUAUUUACUAA,0.112 ± 0.024
13,UCCUGGAACAGCUUGCAUAGUAUUUCAGUUA,0.131 ± 0.028
14,UCCUGCUACAGCUUGCUAUAGUAUUUAGUUA,0.05 ± 0.017
15,UCCUGCUACAGCUUCCAUAGUAUUUAGUAA,0.0172 ± 0.0082
16,UCCUGCUACAGCUUGCUUAGUAUUAAGUUA,0.179 ± 0.026
17,UCCUCCUACAGCAUGCAUAGUAUUUAGAUA,0.176 ± 0.027
18,UCCUCCUACAGCUUGCAUACUAUUUAGAUA,0.0353 ± 0.01
19,UCCUGGUACUGCUUGCAUAGUAUUUAGAAA,0.0143 ± 0.0067
20,UCCUCCAACAGCUUGCAUAGUAUUUACUUA,0.122 ± 0.022
